According to PubChem BioAssay (Tox21):
Results filed as inconclusive are left out. Entries that show only a call come without a potency. The source made the active and inactive calls. Unless noted, calls come from the whole dose curve; as a rule, active = well fitted curve in the direction sought with a large enough effect in the repeat runs; inconclusive = weak or mixed curves; inactive = no such curve, though single readings can be large; an effect the other way counts as inactive or inconclusive.

Experiments:
[1] = qHTS assay to identify small molecule antagonists of the glucocorticoid receptor (GR) signaling pathway - cell viability counter screen (AID 720693); note: nearly all actives have a fitted effect of over 55% in size
[2] = qHTS assay for identifying genotoxic compounds that show differential cytotoxicity against isogenic chicken DT40 cell lines with known DNA damage response pathways - wild type cell line (AID 743012); note: nearly all actives have a fitted effect of over 60% in size; note: potency is the fitted concentration of half-maximal effect
In short: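 Luminescent ATP viability signal (CellTiter-Glo, 30 min RT) recorded after wild type DT40 cells were incubated with compounds for 40 h at 37 C/5% CO2.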

[3] = qHTS assay for identifying genotoxic compounds that show differential cytotoxicity against isogenic chicken DT40 cell lines with known DNA damage response pathways - Rev3 mutant cell line (AID 743014); note: nearly all actives have a fitted effect of over 55% in size; note: potency is the fitted concentration of half-maximal effect
[4] = qHTS assay for identifying genotoxic compounds that show differential cytotoxicity against isogenic chicken DT40 cell lines with known DNA damage response pathways - Rad54/Ku70 mutant cell line (AID 743015); note: nearly all actives have a fitted effect of over 60% in size; note: potency is the fitted concentration of half-maximal effect
[5] = biological target: Androgen receptor (Homo sapiens) (UniProt P10275); assay: qHTS assay to identify small molecule antagonists of the androgen receptor (AR) signaling pathway (AID 743035; active = well fitted inhibition curve with a large enough effect in the signal ratio in the repeat runs, not every such curve was filed as active; the % refers to the signal ratio)
In short: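 Quantitative HTS of the Tox21 10K library used HEK293 AR-UAS-bla cells stimulated with R1881 alongside compound for 16 h at 37C, followed by beta-lactamase FRET detection (LiveBLAzer B/G, 2 h, RT).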

[6] = biological target: Androgen receptor (Homo sapiens) (UniProt P10275); assay: qHTS assay to identify small molecule agonists of the androgen receptor (AR) signaling pathway (AID 743036; active = well fitted activation curve with a large enough effect in the signal ratio in the repeat runs, with a control signal flat, not every such curve was filed as active; the % refers to the signal ratio)
In short: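 In this Tox21 qHTS, 2,000 HEK293 AR-bla cells per well were incubated with compounds for 16 h at 37C and 5% CO2. Fluorescence intensity was recorded 2 h after adding LiveBLAzer B/G FRET substrate at room temperature.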

[7] = biological target: Androgen receptor (Homo sapiens) (UniProt P10275); assay: qHTS assay to identify small molecule agonists of the androgen receptor (AR) signaling pathway using the MDA cell line (AID 743040; note: nearly all actives have a fitted effect of over 20% in size)
In short: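 Agonist activity is measured as luciferase luminescence in human MDA-kb2 cells whose MMTV reporter responds to both AR and GR. Compounds in DMSO incubate 16 h at 37C, 0% CO2, and ONE-Glo is read after 30 min.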

[8] = qHTS assay to identify small molecule antagonists of the thyroid receptor (TR) signaling pathway - cell viability counter screen (AID 743064); note: nearly all actives have a fitted effect of over 50% in size; note: potency is the fitted concentration of half-maximal effect
In short: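 Counter screen for cytotoxicity: compound plus T3 (1 nM final) on GH3.TRE-Luc cells, 23.5 h at 37 °C, then fluorescence viability readout with CellTiter-Fluor.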

[9] = qHTS assay to identify small molecule antagonists of the thyroid receptor (TR) signaling pathway (AID 743065); note: nearly all actives have a fitted effect of over 55% in size; note: potency is the fitted concentration of half-maximal effect
In short: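 GH3.TRE-Luc rat pituitary cells carrying two TR response elements driving luciferase were plated for 4 h, given compound plus 1 nM T3 (final), and incubated 23.5 h at 37 C. ONE-Glo luminescence measured reporter inhibition; CellTiter-Fluor fluorescence tracked cytotoxicity.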

[10] = test system: thyroid hormone receptor (rat, GH3 cells); assay: qHTS assay to identify small molecule agonists of the thyroid receptor (TR) signaling pathway (AID 743066; calls by dose curve)
[11] = biological target: Estrogen receptor (Homo sapiens) (UniProt P03372); assay: qHTS assay to identify small molecule antagonists of the estrogen receptor alpha (ER-alpha) signaling pathway (AID 743069; active = well fitted curve in the direction sought with a large enough effect in the signal ratio in the repeat runs, not every such curve was filed as active; the % refers to the signal ratio)
In short: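 Screening used a UAS-driven beta-lactamase reporter integrated into HEK293 cells expressing ER-alpha, stimulated with 17beta-estradiol alongside test compounds over 18 hr at 37C; signal came from LiveBLAzer B/G FRET fluorescence.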

[12] = qHTS assay to identify small molecule antagonists of the estrogen receptor alpha (ER-alpha) signaling pathway - cell viability counter screen (AID 743074; calls by dose curve; note: nearly all actives have a fitted effect of over 45% in size)
[13] = biological target: Estrogen receptor (Homo sapiens) (UniProt P03372); assay: qHTS assay to identify small molecule agonists of the estrogen receptor alpha (ER-alpha) signaling pathway (AID 743075; calls by dose curve)
[14] = biological target: Estrogen receptor (Homo sapiens) (UniProt P03372); assay: qHTS assay to identify small molecule agonists of the estrogen receptor alpha (ER-alpha) signaling pathway using the BG1 cell line (AID 743079); conditions: BG1Luc4E2 cells, ERE-luciferase agonist, 22 h; activation: at 70.3 µM (top of the series); note: nearly all actives have a fitted effect of over 20% in size
[15] = qHTS assay to identify small molecule antagonists of the estrogen receptor alpha (ER-alpha) signaling pathway using the BG1 cell line (AID 743080; calls by dose curve;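 note: BG1 cells stimulated with 17beta-estradiol alongside compound; nearly all actives have a fitted effect of over 25% in size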; note: potency is the fitted concentration of half-maximal effect)
In short: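 BG1Luc4E2, endogenous ER-alpha, 4xERE-luc; 5 d charcoal-stripped FBS, phenol red free; 24 h plating; cpd + 17beta-estradiol 21.5 h, 37 C/5% CO2; CellTiter-Fluor viability 30 min, then ONE-Glo luciferase 30 min RT.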

[16] = qHTS assay to identify small molecule antagonists of the estrogen receptor alpha (ER-alpha) signaling pathway using the BG1 cell line - cell viability counter screen (AID 743081);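 note: compound given together with 17beta-estradiol as the ER stimulus; nearly all actives have a fitted effect of over 45% in size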
Aromatase (Homo sapiens) = Aromatase (Homo sapiens) (UniProt P11511); assay: qHTS assay to identify aromatase inhibitors (AID 743083); note: nearly all actives have a fitted effect of over 55% in size
[17] = qHTS assay to identify small molecule antagonists of the androgen receptor (AR) signaling pathway using the MDA cell line - cell viability counter screen (AID 743041; note: nearly all actives have a fitted effect of over 45% in size)
In short: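 qHTS viability read-out; MDA-kb2 AR-luc; R1881-stimulated; 16 h exposure at 37C, 0% CO2; CellTiter-Fluor, 30 min; fluorescence intensity.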

[18] = qHTS assay to identify small molecule antagonists of the androgen receptor (AR) signaling pathway - cell viability counter screen (AID 743033; note: nearly all actives have a fitted effect of over 45% in size)
[19] = biological target: Androgen receptor (Homo sapiens) (UniProt P10275); assay: qHTS assay to identify small molecule antagonists of the androgen receptor (AR) signaling pathway using the MDA cell line (AID 743042; note: nearly all actives have a fitted effect of over 55% in size)
In short: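 MDA-kb2 cells (human breast carcinoma, stably carrying an MMTV-luciferase reporter responsive to AR and GR) were plated at 3,000 cells/well and preincubated 5 hr at 37C, then given compound plus R1881 agonist for 16 h. ONE-Glo luminescence was read.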

Chain of Aromatase (Homo sapiens) (P11511 whole entry, looked up): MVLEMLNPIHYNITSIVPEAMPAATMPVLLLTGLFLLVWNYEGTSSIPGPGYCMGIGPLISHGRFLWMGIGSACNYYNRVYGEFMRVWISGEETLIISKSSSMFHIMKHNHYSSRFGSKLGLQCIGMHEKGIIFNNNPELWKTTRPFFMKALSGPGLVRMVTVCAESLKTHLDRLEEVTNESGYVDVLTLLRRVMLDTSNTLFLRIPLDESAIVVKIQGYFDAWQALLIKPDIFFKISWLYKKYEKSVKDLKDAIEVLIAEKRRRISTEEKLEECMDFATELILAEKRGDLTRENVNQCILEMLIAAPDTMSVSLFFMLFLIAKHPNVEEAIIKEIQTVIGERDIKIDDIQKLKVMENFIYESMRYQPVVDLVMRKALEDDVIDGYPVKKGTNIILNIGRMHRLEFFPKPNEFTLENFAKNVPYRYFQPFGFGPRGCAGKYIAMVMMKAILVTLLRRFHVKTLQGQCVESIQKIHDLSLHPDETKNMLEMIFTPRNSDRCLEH
Chain of Estrogen receptor (Homo sapiens) (P03372 whole entry, looked up): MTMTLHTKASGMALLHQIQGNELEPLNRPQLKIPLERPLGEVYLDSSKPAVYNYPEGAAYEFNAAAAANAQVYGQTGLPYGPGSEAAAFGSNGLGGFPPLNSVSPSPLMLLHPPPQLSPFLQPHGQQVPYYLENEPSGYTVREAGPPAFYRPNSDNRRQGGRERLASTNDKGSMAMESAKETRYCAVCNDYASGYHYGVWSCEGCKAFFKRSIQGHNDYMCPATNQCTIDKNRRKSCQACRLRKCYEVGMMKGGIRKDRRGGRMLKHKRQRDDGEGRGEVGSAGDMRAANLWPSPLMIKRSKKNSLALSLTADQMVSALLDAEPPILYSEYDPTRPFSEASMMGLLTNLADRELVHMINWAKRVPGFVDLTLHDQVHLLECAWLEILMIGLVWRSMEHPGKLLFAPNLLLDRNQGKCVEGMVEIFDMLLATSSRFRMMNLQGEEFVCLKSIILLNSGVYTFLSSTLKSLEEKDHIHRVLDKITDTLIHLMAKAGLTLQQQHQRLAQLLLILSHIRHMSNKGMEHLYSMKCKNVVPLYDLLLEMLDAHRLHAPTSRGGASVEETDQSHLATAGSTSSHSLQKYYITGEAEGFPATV
Chain of Androgen receptor (Homo sapiens) (P10275 whole entry, looked up): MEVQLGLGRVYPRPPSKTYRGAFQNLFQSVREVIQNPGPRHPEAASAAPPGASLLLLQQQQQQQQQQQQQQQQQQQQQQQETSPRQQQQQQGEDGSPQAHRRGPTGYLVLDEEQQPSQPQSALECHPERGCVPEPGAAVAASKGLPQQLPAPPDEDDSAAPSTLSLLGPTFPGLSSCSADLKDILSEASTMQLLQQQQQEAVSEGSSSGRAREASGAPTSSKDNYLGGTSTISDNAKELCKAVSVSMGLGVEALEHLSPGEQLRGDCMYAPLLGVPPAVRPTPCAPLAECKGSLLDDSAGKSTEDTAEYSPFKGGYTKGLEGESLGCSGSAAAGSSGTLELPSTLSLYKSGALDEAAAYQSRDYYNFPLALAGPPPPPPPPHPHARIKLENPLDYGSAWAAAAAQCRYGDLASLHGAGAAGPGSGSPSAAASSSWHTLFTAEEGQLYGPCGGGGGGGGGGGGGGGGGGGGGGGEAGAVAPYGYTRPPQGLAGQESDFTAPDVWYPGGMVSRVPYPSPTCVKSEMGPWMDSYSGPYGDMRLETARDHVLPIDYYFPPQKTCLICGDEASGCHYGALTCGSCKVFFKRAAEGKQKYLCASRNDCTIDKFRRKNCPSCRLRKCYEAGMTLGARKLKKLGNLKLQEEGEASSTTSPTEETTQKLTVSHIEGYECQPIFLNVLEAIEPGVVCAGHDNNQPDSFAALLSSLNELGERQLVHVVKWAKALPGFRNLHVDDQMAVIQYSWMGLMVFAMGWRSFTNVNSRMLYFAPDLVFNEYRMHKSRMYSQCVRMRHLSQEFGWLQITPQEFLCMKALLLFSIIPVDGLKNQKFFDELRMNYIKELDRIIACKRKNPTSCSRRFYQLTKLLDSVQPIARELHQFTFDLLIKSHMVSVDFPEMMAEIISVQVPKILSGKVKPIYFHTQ

| Compound | Potency [1] | Potency [2] | Potency [3] | Potency [4] | Potency [5] | Potency [6] | Potency [7] | Potency [8] | Potency [9] | outcome [10] | Potency [11] | Potency [12] | Potency [13] | Potency [14] | Potency [15] | Potency [16] | Potency (Aromatase (Homo sapiens)) | Potency [17] | Potency [18] | Potency [19] |
| --- | --- | --- | --- | --- | --- | --- | --- | --- | --- | --- | --- | --- | --- | --- | --- | --- | --- | --- | --- | --- |
| C=CCOC(=O)/C=C\C(=O)OCC=C | inactive | inactive | inactive | inactive | inactive | inactive | inactive | inactive | inactive | inactive | inactive | inactive | inactive | inactive | inactive | inactive | inactive | – | – | – |
| C[Si]1(C)O[Si](C)(C)O[Si](C)(C)O1 | inactive | inactive | inactive | inactive | inactive | inactive | inactive | – | inactive | inactive | – | – | – | – | – | inactive | inactive | inactive | – | – |
| c1cnc2c(n1)CCCC2 | inactive | inactive | inactive | inactive | inactive | inactive | inactive | inactive | inactive | inactive | – | inactive | – | – | – | inactive | inactive | – | – | – |
| CC1CC(=O)NN=C1c1ccc(NCC(C)(C)NCC(O)COc2cc(Cl)ccc2C#N)cc1 (centres undefined) | inactive | 0.668 µM (active) | 0.376 µM (active) | 0.668 µM (active) | – | – | – | inactive | inactive | inactive | – | inactive | inactive | inactive | inactive | inactive | inactive | – | inactive | – |
| CC(C)c1nnc2ccc(-c3ocnc3-c3cc(F)ccc3F)cn12 | inactive | 27.3 µM (active) | 21.7 µM (active) | 27.3 µM (active) | – | – | – | inactive | inactive | inactive | – | inactive | inactive | – | 54.5 µM (active) | inactive | inactive | – | – | – |
| CCn1nc(C)c2c1C(=O)NCC(c1ccc(O)cc1)=N2 | inactive | 61.1 µM (active) | 34.4 µM (active) | – | – | – | – | inactive | inactive | inactive | – | inactive | inactive | inactive | inactive | inactive | inactive | inactive | – | – |
| CCCCCCCCCOC(C)=O | inactive | inactive | inactive | – | – | – | – | inactive | inactive | inactive | inactive | inactive | inactive | inactive | inactive | inactive | inactive | inactive | inactive | – |
| NC(=O)Cn1c(=O)cc(CCN2CCN(c3nccc4sccc34)CC2)c2ccc(F)cc21 | inactive | 27.3 µM (active) | 27.3 µM (active) | 24.3 µM (active) | – | – | – | – | – | – | – | inactive | inactive | – | inactive | inactive | inactive | inactive | – | – |
| Cc1cc(OI)c(C(C)C)cc1-c1cc(C(C)C)c(OI)cc1C | inactive | inactive | inactive | inactive | – | – | – | – | – | inactive | – | inactive | – | – | – | inactive | inactive | inactive | – | – |
| Cc1ccnc2ccccc12 | inactive | inactive | – | inactive | – | – | – | inactive | inactive | inactive | inactive | inactive | inactive | inactive | inactive | inactive | inactive | inactive | inactive | – |
| Cc1occc1C(=O)Nc1ccc(C(=O)N2CCC(F)(F)/C(=C\C(=O)N3CCC(N4CCCCC4)CC3)c3ccccc32)cc1 | inactive | inactive | inactive | – | – | inactive | inactive | 17 µM (active) | 19.1 µM (active) | inactive | inactive | inactive | inactive | – | – | – | – | inactive | inactive | inactive |
